# Screens (PubChem)
# Compounds with a hit are over-represented: about 17% of the library has one in this group of screens.
# ClpP mod: qHTS Assay for Activators of ClpP. purified B. subtilis ClpP, FRET peptide cleavage, 20 min. 340,000 compounds, 1.9% hits. ATP-dependent Clp protease proteolytic subunit (Bacillus subtilis (strain 168)), P80244. Potency, µM (doses to about 57.5 µM), for the others: at the highest dose activity change, negative = active. AID 651965, 2013; active = well fitted falling curve with a large enough effect; inconclusive = small, poorly fitted or top-dose-only effect; inactive = no such curve, though single readings can be large or run the other way; also: the source files actives as falling curves though it sought activators and does not explain the sign; nearly all actives have a fitted effect of over 65% in size
# Target sequence (P80244 whole entry, looked up): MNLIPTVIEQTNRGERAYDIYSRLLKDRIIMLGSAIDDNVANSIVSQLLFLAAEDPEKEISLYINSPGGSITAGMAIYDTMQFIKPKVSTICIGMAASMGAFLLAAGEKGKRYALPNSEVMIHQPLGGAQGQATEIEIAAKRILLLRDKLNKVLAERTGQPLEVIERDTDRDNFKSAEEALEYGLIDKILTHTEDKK
#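 Buffer: 100 mM Tris/HCl pH8, 100 mM KCl, 0.05% low protease BSA, 2.5% glycerol, 0.01% Tween-20. ClpP 10 microg/mL final; 20 min RT; delta FRET normalized to ADEP and DMSO controls.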
# TDP1 inh: blocks human tyrosyl-DNA phosphodiesterase 1 | Q9NUW8 | recombinant TDP1, AlphaScreen DNA substrate cleavage | Potency, µM (series often up to 130 µM), without a hit: at the highest dose activity change, negative = inhibition, hits mostly inhibitors | 350,000 compounds, 0.28% hits | AID 485290; also: % is scaled to controls: 0 for no effect and ±100 for the full control effect; nearly all actives have a fitted effect of over 40% in size
#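 Tdp1 1 nM final; 15 min RT w/ cpd; substrate 15 nM, 5 min; beads 10 ug/ml, 10 min; AlphaScreen read. Neg ctrl: no enzyme.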
# TDP1 cell noCPT: qHTS for Inhibitors of human tyrosyl-DNA phosphodiesterase 1 (TDP1): qHTS in cells in absence of CPT; DT40 Tdp1-/- hTDP1 cells, no CPT, ATP luminescence, 48 h; Potency, µM (top dose mostly 46.2 µM), for the others: at the highest dose activity change, negative = growth inhibition, most hits filed as inhibitors; 420,000 compounds, 15% hits; AID 686978, 2013; also: % is scaled to controls: 0 for no effect and ±100 for the full control effect; nearly all actives have a fitted effect of over 55% in size
#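 Growth of hTDP1-complemented DT40 Tdp1-knockout cells is measured by ATP luminescence after at least 48 hr compound exposure at 37 °C, with DMSO substituting for the 20 nM CPT used in the parallel screen.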
# DT40 TDP1 CPT: growth inhibition of DT40 Tdp1-/-;hTDP1 cells with camptothecin (screen for TDP1 inhibitors); chicken DT40 Tdp1-/-;hTDP1 cells + 20 nM CPT, ATP luminescence, 48 h; Potency, µM (top dose mostly 46.2 µM), for inactives: at the top dose activity change, negative = growth inhibition, most hits filed as inhibitors; 420,000 compounds, 12% hits; also: % is scaled to controls: 0 for no effect and ±100 for the full control effect; nearly all actives have a fitted effect of over 55% in size
#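 Chicken DT40 Tdp1-/- cells complemented with human TDP1, 400 cells/well, exposed to compounds plus 20 nM camptothecin for at least 48 h at 37 C; viability read as ATP content by CellTiter-Glo luminescence.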
# * marks the source's active call; other numbers are inactive results; u = inconclusive; x = no result given; [ ] = dose if it differs, or a comment. Unless noted, calls follow the shape of the dose curve; as a rule, active = well fitted curve in the direction sought with a large enough effect; inconclusive = small, poorly fitted or top-dose-only effect, or another doubt; inactive = no such curve, though single readings can be large; an effect the other way counts as inactive or inconclusive. Potency is read from the fitted curve at half-maximal effect.
SMILES,ClpP mod,TDP1 inh,TDP1 cell noCPT,DT40 TDP1 CPT
CC(=O)Nc1ccc(S(=O)(=O)N2CCC(c3nnc(-c4ccc(C)cc4)o3)CC2)cc1,-1%,6%,21µM*,u
CCn1ncc(CN2CCC(C(=O)Nc3cccc(-c4cccc(F)c4)c3)CC2)c1C,-1%,1%,6.5µM*,u
CN(C)N=C1c2cc(S(=O)(=O)N3CCOCC3)ccc2-c2ccc(S(=O)(=O)N3CCOCC3)cc21,1%,11%,21µM*,u
CCOC(=O)c1cnc2c(C)cc(C)cc2c1Nc1cccc(C(=O)O)c1,-3%,-6%[12.3 µM],15µM*,13µM*
S=C1SCN(Cc2ccccc2)CN1Cc1ccco1,-1%,x,u,u
CCN(CC)S(=O)(=O)c1cccc(S(=O)(=O)N2CCCCC2)c1,-4%,-6%,-8%,-6%
CC(=O)OCCN1c2ccccc2Sc2cnccc21,-5%,x,15µM*,u
CCOC(=O)c1sc(NC(=O)c2cccc(S(=O)(=O)N(CC)CC)c2)cc1C,-9%,6%,4.6µM*,2.6µM*
CCC1(c2ccc(F)cc2)NC(=O)N(CC(=O)NC2CCCC(C)C2C)C1=O (stereo unspecified),-1%,0%,u,u
COc1cc(/C=N/Nc2nc(C)cc(C)n2)cc(OC)c1OC,0%,4%,-3%,5%
CSc1cccc(N2CC(C(=O)N(Cc3nnc(-c4ccccc4Cl)o3)C3CC3)CC2=O)c1 (stereo unspecified),u,3%,u,-29%
CC1(C)CC(=O)C(C=NCCO)=C(O)C1,1%,1%,u,18µM*
O=C1c2ccccc2C(=O)N1Cc1nc2ccccc2c(=O)n1Cc1ccco1,1%,4%,8%,-12%
O=C(NCCN1CCCCC1)c1ccc(Cn2c(SCc3cccc(F)c3)nc3cccnc32)cc1,u,8%,u,u
Cc1ccc(C(=O)CSc2nnc(-c3ccccc3)n2-c2ccccc2)cc1,1%,7%,x,x
O=C1CCc2cc(S(=O)(=O)N3CCCCC3)cc3c2N1CCC3,x,x,-9%,16%
COc1cccc(-c2nnc3sc(CN4CCCCC4)cn23)c1,-4%,2%,1.3µM*,1.2µM*
CC1Sc2ccc(C(=O)O)cc2NC1=O (stereo unspecified),-2%,-7%,-5%,-8%
CCOC(=O)c1noc2ncnc(NCc3ccccc3OC)c12,0%,5%,-16%,u
C=CCn1c(=O)c2ccccc2n2c(SCC(=O)Nc3cc(C)on3)nnc12,-4%,5%,u,u
O=C(Nc1cccc(Cl)c1)c1cc(N=Nc2ccc([N+](=O)[O-])cc2Cl)ccc1O,-5%,9%,2.6µM*,5.2µM*
CCOc1ccccc1C(=O)NC1CCN(Cc2ccccc2)CC1,0%,x,-5%,1%
CNC(C)C#Cc1c(-c2cc(OC)c(OC)c(OC)c2)noc1C (stereo unspecified),-1%,x,16µM*,u
OCC1(CCCc2ccccc2)CCN(C2CCSCC2)CC1,x,x,-23%,-17%
COC(=O)c1ccc2nc(-c3ccc(Cl)cc3)c(Cc3cccc(Cl)c3)n2c1,u,x,18µM*,u
SMILES,ClpP mod,TDP1 inh,TDP1 cell noCPT,DT40 TDP1 CPT
COc1ccc(-n2nc(C(=O)c3cccs3)cc(-c3nc4ccccc4[nH]3)c2=N)cc1,2%,10%,5.8µM*,5.8µM*
CCOc1ccc(C(C)NC(=O)CCC(=O)O)cc1 (stereo unspecified),28µM*,3%,-2%,-1%
CCCCN(C)C(=O)c1nc2ccccn2c1CN1CCN(c2ncccn2)CC1,-6%,x,-6%,-2%
O=C(CNC(=O)Cc1ccccc1)NCC(=O)OCC(=O)c1cccc2ccccc12,-3%,-10%,18µM*,u
COc1ccc(S(=O)(=O)N(C)CC(=O)N2CCN(c3ccccc3)CC2)cc1,x,x,-23%,-7%
O=C(CCn1c(=O)c2ccccc2n(CC(=O)NCCC2=CCCCC2)c1=O)NCc1ccco1,-7%,8%,u,-23%
CCOc1ccc(C(Nc2cccnc2)c2cc(Cl)c3cccnc3c2O)cc1 (stereo unspecified),4%,-2%,15µM*,u
COC(=O)c1ccc(Cl)cc1NC(=O)N1CC=C(c2c[nH]c3ccccc23)CC1,28µM*,6%,u,15µM*
OC(c1ccccc1)c1ccccc1CN1CCCNC1=S (stereo unspecified),0%,x,-29%,11%
CCOc1ccccc1Nc1nnc(-c2cc3cc(Cl)ccc3oc2=O)s1,1%,4%,2.3µM*,2.3µM*
COc1ccccc1NS(=O)(=O)c1cc(NC(=O)c2cc(F)c(F)c(F)c2F)ccc1N1CCOCC1,x,-1%,16µM*,u
CCN1CCN(c2cc(N3CCc4ccccc4C3)c(F)cc2[N+](=O)[O-])CC1,-6%,11%,10µM*,16µM*
O=C(/C=C/c1ccc(Cl)cc1)N1CCN(CCN2C(=O)c3cccc4cccc(c34)C2=O)CC1,0%,x,17%,-16%
Cc1cc2c(N=O)c(NO)ccc2[nH]1,-1%,7%,6.5µM*,7.3µM*
COc1ccc(CCNC(=O)Cn2nnc(C(=O)Nc3cccc(C)c3C)c2N)cc1OC,-1%,2%,1%,-11%
Nc1cc(Cl)c([N+](=O)[O-])cc1O,x,9%,x,x
CN(C)c1ccc(S(=O)(=O)NCC(=O)OCC(=O)Nc2cc(Cl)cc(Cl)c2)cc1[N+](=O)[O-],-1%,4%,-5%,-6%
COc1ccc(C(=O)NCN2CCN(c3ccccc3)CC2)cc1OC,0%,4%,-5%,-1%
O=C(CC1(O)C(=O)Nc2ccc(Br)cc21)c1ccccc1 (stereo unspecified),4%,x,26µM*,u
Cc1cc(C)n(CCCN2CCC(C(=O)Nc3cccc(-c4cccc(F)c4)c3)CC2)n1,1%,3%,18µM*,u
CC1CCCC(C)N1Cc1cn2ccccc2n1 (stereo unspecified),18µM*,1%,3%,5%
COc1ccc(N(CC(=O)N2CCN(c3ccc(F)cc3)CC2)S(=O)(=O)c2c(C)nn(C)c2C)cc1,-4%,-2%,23µM*,u
COc1ccc(C(=O)NCc2c(C)nn(Cc3ccccc3)c2C)cc1S(=O)(=O)N1CCOCC1,-3%,-1%,u,10µM*
CC(O)CNc1nc2c(c(=O)n(C)c(=O)n2C)n1C/C=C/c1ccccc1 (stereo unspecified),-2%,3%,9.2µM*,8.2µM*
Cc1cccc(NC(=O)CN(C)C(=O)c2ccc(N3CCCCCC3)c([N+](=O)[O-])c2)c1C,x,4%,18µM*,23µM*
SMILES,ClpP mod,TDP1 inh,TDP1 cell noCPT,DT40 TDP1 CPT
OCCN1CCN(c2ncnc3c2ncn3[C@H]2CN(Cc3cccs3)C[C@@H](CO)O2)CC1,1%,x,-1%,u
Cc1nn(-c2ccc(N3CCCCC3)nn2)c(C)c1CCC(=O)Nc1cccc(F)c1,-3%,-3%,21µM*,u
O=C1N=C(N2CCN(Cc3ccccc3)CC2)S/C1=C/c1cccs1,x,7%,12µM*,-17%
CC1CCc2onc(C(=O)N3CCN(c4cccc(C(F)(F)F)c4)CC3)c2C1 (stereo unspecified),2%,-4%,u,u
Nc1c(C(=O)Nc2nc3ccccc3s2)sc2nc(-c3cccs3)ccc12,0%,x,21µM*,12µM*
CCOC(=O)c1cnc2c(C)cc(C)cc2c1NCCN1CCOCC1,-30%,2%[12.3 µM],16µM*,18µM*
